Results on 28 compounds are retold here after PubChem BioAssay AID624330 (Southern Research Specialized Biocontainment Screening …, 2012).

Among all 340,000 compounds or so, about 2,100 (0.62%) were called active.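 The calls were made as follows: active = first-screen hits whose inhibition reached a set limit at any dose in the follow-up dose series; inconclusive = inhibition above the set first-screen limit but never retested; inactive = the rest.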 These entries were drawn from the full list. Results with a measured potency or affinity are listed apart.

For this assay, the target named is Rac GTPase-activating protein 1 (Homo sapiens) (UniProt Q9H0H5). Nature of the assay: blockers of MgcRacGAP-driven Rac1 GTP hydrolysis – biochemical, ADP Hunter fluorescence, primary and confirmatory, confirmation (AID 624330).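 Also: fluorescence reports GDP produced by GAP-driven GTP hydrolysis.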 The conditions noted are these: MgcRacGAP-stimulated Rac1 GTP hydrolysis, at 30 µM, hits give high values, GST-tagged Rac1 F28L mutant substrate.
Rac GTPase-activating protein 1 (Homo sapiens), sequence (Q9H0H5 whole entry, looked up): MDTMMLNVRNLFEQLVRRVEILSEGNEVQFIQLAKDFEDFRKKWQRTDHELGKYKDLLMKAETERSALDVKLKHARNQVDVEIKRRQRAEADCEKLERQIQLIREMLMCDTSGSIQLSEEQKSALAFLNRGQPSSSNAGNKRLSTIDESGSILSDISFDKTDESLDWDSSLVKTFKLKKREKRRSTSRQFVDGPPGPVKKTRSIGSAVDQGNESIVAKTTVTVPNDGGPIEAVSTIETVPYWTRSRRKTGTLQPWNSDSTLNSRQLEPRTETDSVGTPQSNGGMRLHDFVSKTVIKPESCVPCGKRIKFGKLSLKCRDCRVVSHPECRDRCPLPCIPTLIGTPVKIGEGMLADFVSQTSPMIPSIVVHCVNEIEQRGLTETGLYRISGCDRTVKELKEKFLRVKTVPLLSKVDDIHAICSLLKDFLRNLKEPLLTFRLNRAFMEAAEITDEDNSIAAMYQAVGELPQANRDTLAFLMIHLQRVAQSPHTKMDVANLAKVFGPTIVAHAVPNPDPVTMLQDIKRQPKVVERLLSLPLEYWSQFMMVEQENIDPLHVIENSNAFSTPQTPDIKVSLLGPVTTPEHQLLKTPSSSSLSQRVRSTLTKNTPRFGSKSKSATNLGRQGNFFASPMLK
As a reminder, the inhibition is the relative decrease from the control value, in per cent. Regarding `CS(=O)(=O)N(CC(=O)N1CCCC1)c1cc(Cl)ccc1Cl`, the inhibition was 8.42% (inactive).
The result for `Cc1ccc(S(=O)(=O)NCC(c2ccco2)N2CCc3ccccc3C2)cc1` (stereo not drawn) reads 2.71% (inactive); that for `Cc1c(N(C)S(=O)(=O)c2ccc(Cl)c(C(=O)NCC3CCCO3)c2)c(=O)n(-c2ccccc2)n1C` (stereo not drawn), 1.31% (inactive); that for `O=C(Nc1nnc(C2CC2)s1)C1CCCCC1`, 3.57% (inactive).
The result for `CCOc1ccc(CCNC(=O)COC(=O)c2ccc(OC(C)C)cc2)cc1OCC` reads -0.74% (inactive).
As for `CCOc1ccccc1CN1CCC(O)CC1`, the figure is 15.6% (inactive); as for `CCOc1ccccc1CN1CCC(N2CCC(C(=O)NC3CC3)CC2)CC1`, 9.11% (inactive).
Take `CCOc1ccc(C(=O)NCCC(=O)NCCCC(=O)O)cc1`: the inhibition is -5.31% (inactive).
The result for `O=C(CCS(=O)(=O)c1ccc(Cl)cc1)Nc1nnc(-c2ccco2)o1` reads 3.12% (inactive); that for `COc1ccc(CNCc2ccc(C(F)(F)F)cc2)cc1OC`, 2.76% (inactive); that for `COc1ccc(CNCCc2ccc([N+](=O)[O-])cc2)c(OC)c1OC`, 25.1% (inactive).
In the case of `COc1ccc(NC(=O)NCCc2cccc(Cl)c2)cc1OC`, the inhibition is 11.4% (inactive).
As for `COc1ccccc1CNC(=O)CCSCc1cccc(Cl)c1`, the figure is -0.5% (inactive); as for `COc1cccc(CNCCO)c1OCc1ccc(Cl)cc1`, 9.58% (inactive).
The result for `COc1ccc(CCNC(=O)Cc2cccc(C(F)(F)F)c2)cc1OC` reads 8.81% (inactive); that for `COc1ccccc1CNCc1cc(Br)ccc1OC`, 23.1% (inactive).
As for `COc1cccc(CNCc2ccccc2OC)c1`, the figure is 22.3% (inactive); as for `O=C(NCc1ccco1)C1CCCN(c2nnc(-n3cccc3)s2)C1` (stereo not drawn), 14.7% (inactive); as for `C=CCn1c(SCC(=O)NC2(C)CCS(=O)(=O)C2)nc2ccccc21` (stereo not drawn), 1.26% (inactive).
As to `Cn1c(N)c(C(=O)CSc2nc3ccccc3n2-c2ccccc2)c(=O)n(C)c1=O`, the inhibition is 4.85% (inactive).
The result for `CCOC(=O)CNC(=O)C1c2ccccc2Oc2ccccc21` reads 3.51% (inactive); that for `Cc1csc(NC(=O)c2ccncc2)n1`, 7.69% (inactive); that for `Cc1cc(=O)[nH]c(SCC(=O)Nc2ccccc2[N+](=O)[O-])n1`, 6.16% (inactive).
Turning to `CC(=O)N(C)c1ccc(N=Nc2ccc3ncccc3c2)cc1`, the inhibition was -1.54% (inactive).
As to `COc1ccc(/C=N/NC(=O)c2sc3nc(C)cc(C)c3c2N)cc1`, the inhibition is 9.68% (inactive).
As for `CC(C)C1Nc2c(O)cc(Cl)c([N+](=O)[O-])c2C2C=CCC21` (stereo not drawn), the figure is 11.3% (inactive); as for `O=C(O)C1Nc2c(C(F)(F)F)ccc(Cl)c2C2C=CCC12` (stereo not drawn), -3.26% (inactive); as for `CCCCn1nc(C(=O)N(CC(C)C)c2c(N)n(CCCC)c(=O)[nH]c2=O)c2ccccc2c1=O`, 9.52% (inactive).
